This passage reports cytotoxicity call results from the antibiotic and cytotoxicity screens of Wong et al. (2023).

Each structure is given as a SMILES string. Screen size: about 39,000 compounds; about 3,300 (8.5%) were called active. For the sample, actives were picked, then their nearest neighbours and some compounds at random.

The experiment deals with HepG2. Kind of experiment: cytotoxicity call (relative viability < 0.9). Conditions: 10 µM.
Turning to `CC(C)(C)OC(=O)C[C@H]1CC=CC[C@@H](CC(=O)N[C@@H](CO)Cc2ccccc2)C(=O)N[C@@H](C(C)(C)C)COC1=O`, the cytotoxicity call was “inactive”. For `CNC(=O)Nc1ccc(S(N)(=O)=O)cc1`, the cytotoxicity call was “inactive”.

On to `COc1ccc(S(=O)(=O)Nc2ccc3c(c2)C(=O)N([C@H](C)CO)C[C@H](C)[C@@H](CN(C)C(=O)Nc2cccc4ccccc24)OCCCC[C@H](C)O3)cc1`, for which the cytotoxicity call was “active”. As for `O=C(C[C@H]1CC[C@@H]2[C@H](COC[C@@H](O)CN2S(=O)(=O)c2ccccc2)O1)N1CCOCC1`, the cytotoxicity call was “inactive”. To `C[C@@H]1CN([C@@H](C)CO)C(=O)c2cc(NC(=O)Nc3cccc4ccccc34)ccc2O[C@H]1CN(C)Cc1ccc(-c2ccccc2)cc1` belongs “inactive”; to `Cc1ccc(S(=O)(=O)N(C)C[C@H]2Oc3ccc(NC(=O)Nc4ccc(C(F)(F)F)cc4)cc3CC(=O)N([C@@H](C)CO)C[C@@H]2C)cc1`, “active”; to `O=C1c2ccccc2[C@@]2(Cc3ccccc3N(C3CC3)C2=O)[C@H](c2ccc(CO)cc2)N1Cc1ccccc1Cl`, “inactive”. Next, `CC[C@@H](C)CCCCC(=O)N[C@@H](CCN)C(=O)N[C@H](C(=O)N[C@@H](CCN)C(=O)N[C@H]1CCNC(=O)[C@H]([C@@H](C)O)NC(=O)[C@H](CCN)NC(=O)[C@H](CCN)NC(=O)[C@H](CC(C)C)NC(=O)[C@@H](Cc2ccccc2)NC(=O)[C@@H](CCN)NC1=O)[C@@H](C)O`: “inactive”.

For `C[C@H](CO)N1C[C@H](C)[C@H](CN(C)Cc2ccncc2)Oc2c(NC(=O)c3cnccn3)cccc2C1=O`, the cytotoxicity call is “inactive”. With `Cc1ccc(S(=O)(=O)N2C[C@@H](O)COC[C@H]3O[C@H](CC(=O)NCc4ccc5c(c4)OCO5)CC[C@@H]32)cc1`, the cytotoxicity call is “inactive”. Consider `C[C@@H]1CCCCO[C@@H](CN(C)C(=O)C2CCCCC2)[C@@H](C)CN([C@@H](C)CO)C(=O)c2cc(NC(=O)Nc3ccccc3)ccc2O1`, for which the cytotoxicity call was “active”. Regarding `C[C@H]1CN([C@@H](C)CO)C(=O)c2cccc(NC(=O)CCCCCC(=O)Nc3ccccc3N)c2O[C@@H]1CN(C)C(=O)Nc1ccc(F)cc1`, the cytotoxicity call is “inactive”. Take `c1nc(N2CCOCC2)nc(N2CCOCC2)n1`: the cytotoxicity call was “inactive”. To `C[C@H]1CN([C@@H](C)CO)C(=O)c2cc(Br)cnc2O[C@@H]1CN(C)S(=O)(=O)c1ccccc1` belongs “inactive”; to `C[C@H]1CCCCO[C@@H](CN(C)C(=O)CCC(F)(F)F)[C@@H](C)CN([C@@H](C)CO)C(=O)c2cc(NS(=O)(=O)c3ccccc3)ccc2O1`, “inactive”.

In the case of `Cc1cc(C(=O)c2cc3cc(Cl)ccc3o2)ccc1Cl`, the cytotoxicity call was “inactive”. To `Cc1noc(C)c1S(=O)(=O)N(C)C[C@H]1OCCCC[C@@H](C)Oc2ccc(NS(C)(=O)=O)cc2C(=O)N([C@H](C)CO)C[C@@H]1C` belongs “inactive”; to `CC(C)CC#Cc1ccc2c(c1)O[C@H](CN(C)C(=O)Cc1ccccn1)[C@@H](C)CN([C@H](C)CO)S2(=O)=O`, “inactive”. Next, `COc1ccc(CNC(=O)C[C@@H]2C[C@@H]3c4cc(NS(=O)(=O)c5ccc(F)cc5)ccc4O[C@@H]3[C@@H](CO)O2)cc1`: “inactive”; `CC(C)(C)[S@](=O)N1Cc2cc(C(=O)N3CCCCC3)nc(-c3cccc(-c4cccc(C#N)c4)c3)c2[C@@H]1CCO`: “inactive”.

On to `C[C@H](CO)N1C[C@H](C)[C@@H](CN(C)C(=O)Nc2ccc(C(F)(F)F)cc2)OCCCC[C@H](C)Oc2ccc(NC(=O)Cc3ccccc3)cc2C1=O`, for which the cytotoxicity call is “inactive”. Turning to `COc1ccc(NC(=O)Nc2ccc3c(c2)C(=O)N([C@H](C)CO)C[C@H](C)[C@H](CN(C)S(=O)(=O)c2ccc(C)cc2)OCCCC[C@@H](C)O3)cc1`, the cytotoxicity call is “inactive”.

For `O=C(C[C@@H]1C/C=C/C[C@H](Cc2ccccc2)C(=O)N[C@H](c2ccccc2)COC1=O)NCc1ccc(Cl)cc1`, the cytotoxicity call was “active”. To `C[C@@H]1CCCCO[C@H](CN(C)Cc2ccc(C(F)(F)F)cc2)[C@H](C)CN([C@H](C)CO)C(=O)c2cc(NS(=O)(=O)c3cccs3)ccc2O1` belongs “active”; to `Cc1ncc([N+](=O)[O-])n1CCO`, “inactive”.

For the compound `C[C@@H]1CN([C@@H](C)CO)S(=O)(=O)c2ccc(C#Cc3ccccc3F)cc2O[C@H]1CN(C)C(=O)Cc1cccnc1`, the cytotoxicity call is “inactive”. Take `COc1ccc(S(=O)(=O)N(C)C[C@H]2Oc3ccc(NS(=O)(=O)c4c(C)noc4C)cc3C(=O)N([C@H](C)CO)C[C@H]2C)cc1`: the cytotoxicity call is “inactive”. Next, `CN1C(=O)c2cc(NS(=O)(=O)c3cccc(F)c3)ccc2OC[C@H]2O[C@H](CC(=O)NCCN3CCCCC3)CC[C@H]21`: “inactive”; `Cc1ccc(S(=O)(=O)Nc2ccc3c(c2)CC(=O)N([C@H](C)CO)C[C@H](C)[C@H](CN(C)C(=O)Nc2ccc(C(F)(F)F)cc2)O3)cc1`: “inactive”. Next, `COc1ccc(S(=O)(=O)Nc2ccc3c(c2)CC(=O)N([C@H](C)CO)C[C@@H](C)[C@@H](CN(C)Cc2ccc(Oc4ccccc4)cc2)O3)cc1`: “active”; `C[C@H]1CN([C@@H](C)CO)C(=O)Cc2cc(NC(=O)CCN3CCOCC3)ccc2O[C@@H]1CN(C)S(=O)(=O)c1ccc(Cl)cc1`: “inactive”. In the case of `CCCc1nn(C)c2c(=O)[nH]c(-c3cc(S(=O)(=O)N4CCN(C)CC4)ccc3OCC)nc12.O=C(O)CC(O)(CC(=O)O)C(=O)O`, the cytotoxicity call is “active”.

`C=CC[C@@H](CC(=O)N[C@@H](CO)Cc1ccccc1)C(=O)NC[C@H](OC(=O)[C@@H](CC=C)Cc1ccc(F)cc1)c1ccccc1`: the cytotoxicity call was “inactive”. To `Nc1ccc(C(=O)O)cc1` belongs “inactive”. On to `COc1ccc([C@@H]([C@H](Cc2ccccc2)OC(C)=O)N2C[C@@H]3C(=NO[C@H]3[C@@H](OC(C)=O)c3ccccc3)[C@@H]2Cc2ccccc2)cc1`, for which the cytotoxicity call is “inactive”. To `C[C@H]1CN([C@@H](C)CO)C(=O)CCCn2cc(nn2)CO[C@@H]1CN(C)Cc1ccc(C(=O)Nc2ccccc2N)cc1` belongs “inactive”; to `Cc1ccc(S(=O)(=O)N(C)C[C@@H]2Oc3ncc(-c4ccncc4)cc3C(=O)N([C@H](C)CO)C[C@H]2C)cc1`, “inactive”; to `COc1ccc([Si](C)(C)[C@@H]2[C@@H](CC(=O)N3Cc4ccccc4C[C@H]3CO)O[C@]3(C(=O)N(Cc4cccc(N5C(=O)c6cccc7cccc5c67)c4)c4ccccc43)[C@H]2C)cc1`, “inactive”. Next, `O=C(Cn1cc(COc2ccc(-n3cccc3)cc2)nn1)NS(=O)(=O)c1ccccc1C(F)(F)F`: “inactive”.

Take `Cc1noc(C)c1S(=O)(=O)Nc1cccc2c1O[C@@H](CN(C)S(C)(=O)=O)[C@@H](C)CN([C@H](C)CO)C2=O`: the cytotoxicity call is “inactive”. Next, `Cc1ccc(S(=O)(=O)Nc2ccc3c(c2)C(=O)N([C@H](C)CO)C[C@@H](C)[C@H](CN(C)C(=O)Cc2ccccc2)OCCCC[C@@H](C)O3)cc1`: “inactive”.
